The text below walks through data of PubChem BioAssay.

Molecules are shown by their SMILES. A number with no mark means an inactive call. The rule behind the calls is not given here.

For the test, the target named is Pantothenate synthetase (Mycobacterium tuberculosis (strain ATCC 25618 / H37Rv)) (UniProt P9WIL5). The experiment in a line: Recombinant Mtb pantothenate synthetase (PanC) inhibitors, coupled enzyme, confirmatory (AID 375).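 Note: 0% = full reaction with vehicle and 100% = no enzyme background.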 As to conditions: coupled enzyme assay; at 10 µM, hits give high values.
Sequence of Pantothenate synthetase (Mycobacterium tuberculosis (strain ATCC 25618 / H37Rv)) (P9WIL5 whole entry, looked up): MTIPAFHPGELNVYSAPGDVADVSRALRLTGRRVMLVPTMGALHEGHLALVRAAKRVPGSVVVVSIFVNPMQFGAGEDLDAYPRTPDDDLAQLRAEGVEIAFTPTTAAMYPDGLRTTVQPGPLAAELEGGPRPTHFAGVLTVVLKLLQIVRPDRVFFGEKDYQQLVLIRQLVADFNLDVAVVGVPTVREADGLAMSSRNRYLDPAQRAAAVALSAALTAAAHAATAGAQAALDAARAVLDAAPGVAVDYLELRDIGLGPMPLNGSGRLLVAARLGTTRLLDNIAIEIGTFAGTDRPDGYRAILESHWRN

In the case of `Cc1ccc(C)c(C(=O)CC2(O)C(=O)N(C)c3ccccc32)c1` (stereo not drawn), the inhibition (commonly the relative decrease from the control value, in per cent) is 0%.
`CCCC(CCC)C(=O)NCCN1CCOCC1`: the inhibition was 0%.
As to `Cc1nc2c(C(=O)O)cnn2c(C)c1Cc1ccccc1F`, the inhibition is 0%.
With `O=C(CC1CCS(=O)(=O)C1)Nc1ccc[nH]c1=O` (stereo not drawn), the inhibition is 2%.
Consider `Cc1ccccc1-c1noc(N)c1C#N`, for which the inhibition was 0%.
As for `CC1(C)CC(=O)C2=C(C1)Nc1ccccc1N=C2`, the inhibition was 0%.
With `Cc1cc(NC(=O)CSc2nc(C3CCCCC3)nc3ccccc23)no1`, the inhibition is 0%.
`CCC(C)(C)NC(=O)CN(C(=O)c1snc(C(N)=O)c1N)c1ccc2c(c1)OCO2`: the inhibition is 11%.
Next, `COC(=O)CSc1nnc(-c2cccs2)n1-c1ccc(Cl)cc1`: 4%; `CC1CCCCC1NC(=O)c1ccc(N2CCCC2=O)cc1` (stereo not drawn): 0%; `COc1cccc(OCC(=O)Nc2ccccc2C(N)=O)c1`: 4%.
Turning to `COc1cccc(Cn2c(-c3nonc3N)nc3ccccc32)c1`, the inhibition was 0%.
`N/C(=N/O)c1nc(N2CCCCC2)nc(N2CCCCC2)n1`: the inhibition was 0%.
`Cc1c(NC(=O)c2cnn3c2NC(c2ccco2)CC3C(F)(F)F)c(=O)n(-c2ccccc2)n1C` (stereo not drawn): the inhibition is 9%.
In the case of `O=C(Nc1ccc(Cl)cc1)N1CCSCC1`, the inhibition was 1%.
On to `CCOc1ccc(NC2c3ccccc3C(=O)N2Cc2ccco2)cc1` (stereo not drawn), for which the inhibition was 1%.
For `COc1ccc2c(c1OC)C(=O)N(c1ccc3c(c1)CCC3)C2=O`, the inhibition was 2%.
In the case of `Cc1ccc(F)cc1NC(=O)c1cccc2nccnc12`, the inhibition was 1%.
On to `CCOC(=O)CSc1nc2c(c(-c3ccc(C)o3)c1C#N)CCCC2`, for which the inhibition was 0%.
As to `CC(C)(C)n1nnnc1CN(Cc1ccco1)Cc1cc2cc3c(cc2[nH]c1=O)OCO3`, the inhibition was 0%.
As for `O=C1CC(c2cccc(Cl)c2)CC(O)=C1C=NCCCO` (stereo not drawn), the inhibition is 9%.
In the case of `CCn1c(SCC(=O)Nc2nccs2)nnc1-c1ccncc1`, the inhibition was 4%.
Regarding `CN=C(C)C1=C(O)C(C(=O)OC)C(C)(C)CC1=O` (stereo not drawn), the inhibition is 0%.
With `C=CCN(C(=O)CNC(=O)c1ccco1)C(C(=O)NC1CCCCC1)c1ccccc1F` (stereo not drawn), the inhibition is 0%.
For the molecule `CCC(=O)n1nc(-c2ccco2)nc1N`, the inhibition is 0%.
Consider `COc1cccc(N2CCN(Cc3nc(N)nc(Nc4ccccc4)n3)CC2)c1`, for which the inhibition is 0%.
Next, `Cc1ccc(C2CC(c3ccc(C)cc3)n3nc(N)nc3N2)cc1` (stereo not drawn): 5%; `CCOC(=O)c1cnc(-n2nc(C)cc2C)nc1Nc1ccc(N(C)C)cc1`: 8%; `COc1ccc(CCNC(=O)C2CCN(C(=O)N(C)C)CC2)cc1OC`: 0%.
As to `Cc1ccc(C(C(=O)NC2CCCCC2)N(C(=O)c2csnn2)C2CCCC2)o1` (stereo not drawn), the inhibition was 0%.
With `CC1=C(C#N)C(c2ccoc2)C(C(=O)OCc2ccccc2)=C(N)S1` (stereo not drawn), the inhibition was 5%.
As for `CCOC(=O)c1c(C)[nH]c(C(=O)Cn2c(=O)c3c(ncn3CC)n(Cc3ccccc3)c2=O)c1C`, the inhibition was 3%.
In the case of `CC(C)c1nnc(NC(=O)CCC(=O)NCc2ccc3c(c2)OCO3)s1`, the inhibition was 3%.
With `CCOC(=O)N1CCN(C(=O)c2ccc(CS(=O)(=O)c3ccc(OC)cc3)o2)CC1`, the inhibition was 1%.
Consider `CC1=NS(=O)(=O)c2cc(Cl)ccc2N1`, for which the inhibition is 6%.
With `O=C1CC(c2ccccc2)Cc2nc(N3CCc4ccccc43)ncc21` (stereo not drawn) the figure was 1%.
With `CCOc1cccc(-c2nnc3n2N=C(c2cc(OC)ccc2OC)CS3)c1`, the inhibition is 8%.
Turning to `COC(=O)C(NC(C)=O)(Nc1nc2ccc(S(C)(=O)=O)cc2s1)C(F)(F)F` (stereo not drawn), the inhibition was 0%.
Consider `COc1ccc(C(=O)NCc2nnc(SC)n2C2CCCCC2)cc1`, for which the inhibition was 2%.
For the molecule `c1ccc(-c2ccccc2OCCn2cncn2)cc1`, the inhibition is 5%.
As for `CCCc1cc(Nc2cccc(OC)c2)n2ncnc2n1`, the inhibition is 0%.
Next, `CCOc1ccc(-c2nnc3sc(-c4c(OC)cccc4OC)nn23)cc1`: 0%; `COC(=O)Nc1sccc1C(=O)Nc1sccc1C(=O)OC`: 0%; `Cc1nc2ccccc2cc1C(=O)NCc1ccco1`: 0%.
On to `COc1cc(/C=N/n2cnnc2)ccc1OCC(=O)N1CCOCC1`, for which the inhibition was 0%.
With `CC(NC(=O)NCCCC(=O)O)(C(F)(F)F)C(F)(F)F`, the inhibition was 0%.
On to `CCOC(=O)N1CCC(N2CC34C=CC(O3)C(C(=O)O)C4C2=O)CC1` (stereo not drawn), for which the inhibition is 0%.
As for `Cc1cnnc2c1-c1nonc1CC2`, the inhibition was 4%.
